Source: PubChem BioAssay (NCATS)
“And” between values parts separate entries of the source, which are not always exact repeats. Identical values can stand only once. Results filed as inconclusive are left out. A structure can be active in one record and inactive in another. The source made the active and inactive calls. Calls come from the whole dose curve; as a rule, active = well fitted inhibition curve with a large enough effect; inconclusive = small, poorly fitted or top-dose-only effect; inactive = no such curve, though single readings can be large or run the other way.

Assay: Primary qHTS for inhibitors of nuclear receptor binding SET domain protein 2 (NSD2) in an RCH-ACV wild type WT cells (2C) (AID 1645877); note: nearly all actives have a fitted effect of over 70% in size
Conditions: RCH-ACV (leukaemia line) NSD2 WT (2C) viability, CellTiter-Glo, 72 h; series mostly up to 44.9 µM
Text: Assay Provider: Jonathan D. Licht, MD
University of Florida College of Medicine, Gainesville, FL
Mutations in epigenetic regulators are common in relapsed pediatric acute lymphoblastic leukemia (ALL). Here, we uncovered the mechanism underlying the relapse of ALL driven by an activating mutation of the NSD2 histone methyltransferase (p.E1099K). […] Correction of this mutation restored glucocorticoid sensitivity. The transcriptional response to glucocorticoids was blocked in NSD2 mutant cells due to depressed glucocorticoid receptor (GR) levels and the failure of glucocorticoids to autoactivate GR expression. […] Pre-treatment of NSD2 p.E1099K cell lines and PDX samples with PRC2 inhibitors reversed glucocorticoid resistance in vitro and in vivo.
High-throughput drug screening of isogenic RCH-ACV cell lines was performed at the National Center for Advancing Translational Science (NCATS), National Institutes of Health as previously described (1). Briefly, isogenic RCH-ACV NSD2 p.E1099K mutant (9B) and WT cells (2C) were plated at 500 cells/well in a 1536-well plate with a 72-hour incubation with compounds prior to addition of CellTiter-Glo to assess cell viability. NCATS libraries screened include: NPC, MIPE 5.0, Kinase and NPACT. To determine compound activity in the qHTS assay, the concentration-response data for each sample was plotted and modeled by a four-parameter logistic fit yielding IC50 and efficacy (maximal response) values. The area under the curve (AUC) of the dose-response curve ensures both efficacy (magnitude of cell killing) and potency (concentration that elicits cell killing) are accounted for in the analysis of activity.
1. Tobie D Lee, Olivia W Lee, Kyle R Brimacombe, Lu Chen, Rajarshi Guha, Sabrina Lusvarghi, Bethilehem G Tebase, Carleen Klumpp-Thomas, Robert W Robey, Suresh V Ambudkar, Min Shen, Michael M Gottesman, Matthew D Hall. A High-Throughput Screen of a Library of Therapeutics Identifies Cytotoxic Substrates of P-glycoprotein. Mol Pharmacol. 2019, Nov;96(5):629-640.
% is set by controls: 0 for no effect and ±100 for the full control effect.

Structure (SMILES) | Potency | activity change, negative = cell killing
Cc1ccccc1C(OCCN(C)C)c1ccccc1 (stereo not given) | inactive | 
Nc1ncnc2nc(-c3ccc(N4CCOCC4)nc3)cc(-c3cccc(Br)c3)c12 | 20.9 µM (active) | 
Oc1cccc(-c2nc(N3CCOCC3)c3oc4ncccc4c3n2)c1 | 0.166 µM (active) | 
CCn1c(-c2nonc2N)nc2cnc(Oc3cccc(NC(=O)c4ccc(OCCN5CCOCC5)cc4)c3)cc21 | 326 nM (active) and 417 nM (active) | 
NC(=O)c1ccc(I)c([N+](=O)[O-])c1 | 16.6 µM (active) | 
COc1ccc(-c2ccc3c(N4CCOCC4)nc(N4C[C@@H](C)O[C@@H](C)C4)nc3n2)cc1CO | inactive | 
O=C(c1cc(Cc2n[nH]c(=O)c3ccccc23)ccc1F)N1CCN(C(=O)C2CC2)CC1 | 3.72 µM (active) | 
COc1ccc(-c2c(-c3ccc(O)cc3O)n[nH]c2C)cc1 | inactive | 
Cc1ccc(NC(=O)c2cccc(C(C)(C)C#N)c2)cc1Nc1ccc2ncn(C)c(=O)c2c1 | 13.2 µM (active) | 
S=C(NCc1ccc2c(c1)OCO2)N1CCN(c2ncnc3c2oc2ccccc23)CC1 | 8.17 µM (active) | 
CC(=O)Oc1ccccc1C(=O)O | inactive | 
CN([C@@H](Cc1ccc(OS(=O)(=O)c2cccc3cnccc23)cc1)C(=O)N1CCN(c2ccccc2)CC1)S(=O)(=O)c1cccc2cnccc12 |  | 9.55% [at 4.96 µM] (inactive)
NC(=O)C1CCCc2c1[nH]c1ccc(Cl)cc21 (stereo not given) | inactive | 
COc1ccc2c3n(c(=NC(=O)c4cccnc4)nc2c1OC)CCN3 | 0.186 µM (active) | 
CC(C)(Sc1ccc(CCN(CCCCC2CCCCC2)C(=O)NC2CCCCC2)cc1)C(=O)O | inactive | 
CCCCNc1cc(C(=O)O)cc(S(N)(=O)=O)c1Oc1ccccc1 | inactive | 
Cc1[nH]c(=O)c(C#N)cc1-c1ccc2nccn2c1 | inactive | 
O=C1CCCC2=C1C(c1[nH]ncc1Cl)N=C(Nc1nc3ccccc3o1)N2 (stereo not given) | inactive | 
Cc1n[nH]c(C)c1Cc1sc2c(c1C(=O)N1C[C@H](O)CO1)c(=O)n(C)c(=O)n2CC(C)C | inactive | 
COc1ccc(CCN2CCN(CCCc3ccccc3)CC2)cc1OC | inactive | 

Structure (SMILES) | Potency | activity change, negative = cell killing
Cc1cc(Nc2nc(N[C@@H](C)c3ncc(F)cn3)ncc2Cl)n[nH]1 | 2.05 µM (active) and 3.72 µM (active) | 
c1ccc(-c2nn3c(c2-c2ccnc4cc(OCCN5CCOCC5)ccc24)CCC3)nc1 | 16.6 µM (active) | 
COc1cc(Nc2ncc3c(n2)-c2ccc(Cl)cc2C(c2c(F)cccc2OC)=NC3)ccc1C(=O)O | 91.6 nM (active) and 29 nM (active) and 37.2 nM (active) | 
CCCS(=O)(=O)Nc1ccc(F)c(C(=O)c2c[nH]c3ncc(-c4ccc(Cl)cc4)cc23)c1F | 16.4 µM (active) and inactive | 
N#Cc1ccc(C(c2ccc(C#N)cc2)n2cncn2)cc1 | inactive | 
C1COC(NC(C2CC2)C2CC2)=N1 | inactive | 
CCN(c1ccccc1)c1cc(NC)[n+](C)c(C)n1 | inactive | 
CC1(C)CNc2cc(NC(=O)c3cccnc3NCc3ccncc3)ccc21 | inactive | 
CN(C)c1ccc(Nc2nc(N)n(C(=O)c3c(F)cccc3F)n2)cc1 | 0.833 µM (active) | 
N#CC[C@H](C1CCCC1)n1cc(-c2ncnc3[nH]ccc23)cn1 | 18.3 µM (active) and 9.34 µM (active) | 
Cc1ccnc(NS(=O)(=O)c2ccc(NC(=O)Nc3ccc(S(=O)(=O)Nc4nccc(C)n4)cc3)cc2)n1 | inactive | 
CO[C@@H]1[C@H](N(C)C(=O)c2ccccc2)C[C@H]2O[C@]1(C)n1c3ccccc3c3c4c(c5c6ccccc6n2c5c31)C(=O)NC4 | 1.3 µM (active) and 525 nM (active) | 
CC(C)NCC(O)COc1ccc(COCCOC(C)C)cc1 (stereo not given) | inactive | 
Cc1cnc(Nc2ccc(OCCN3CCCC3)cc2)nc1Nc1cccc(S(=O)(=O)NC(C)(C)C)c1 | 1.83 µM (active) and 1.86 µM (active) | 
Cc1oncc1C(=O)Nc1ccc(C(F)(F)F)cc1 | 10.6 µM (active) and 14.8 µM (active) | 
CCCn1c(=O)c2[nH]c(C34CC5CC3C[C@@H](C5)C4)nc2n(CCC)c1=O | inactive | 
COc1cc(F)c(F)c(Nc2ccc(I)cc2F)c1NS(=O)(=O)C1(C[C@H](O)CO)CC1 | 25.8 µM (active) and 20.9 µM (active) | 
O=C1CCc2cc(OCCCCc3nnnn3C3CCCCC3)ccc2N1 | 21.1 µM (active) | 
CCOc1ccn(-c2ccc(F)cc2)c(=O)c1C(=O)Nc1ccc(Oc2ccnc(N)c2Cl)c(F)c1 | 8.17 µM (active) and 7.42 µM (active) | 
Cc1c(CCOc2ccc(C(=O)O)cc2)c2cc(Cl)ccc2n1C(c1ccccc1)c1ccccc1 | inactive | 
